# PubChem BioAssay AID651658 (Broad Institute, 2012)
# Hit rate of the full screen: of about 340,000 compounds, about 5,100 (1.5%) were called active.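 The calls were made as follows: active = mean Tm shift, scaled 0 neutral to 100 positive control, at about 1.3% or above, every replicate too (limit read from the data); inconclusive = no clear call, values can overlap the other calls; inactive = the rest.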 The list comes from a sample in which actives are over-represented; it also holds similar structures and randomly drawn compounds.
# Target: Fibroblast growth factor 22 (Homo sapiens) (UniProt Q9HCT0)
# Test: binders of human FGF22 protein, primary screen, FGF22 synaptogenesis inhibitor project, biophysical, thermal shift, single point (AID 651658)
# Settings: recombinant FGF22 thermal shift, SYPRO orange fluorescence; at 9.99 µM; stronger effect = higher value; percent of sucrose octasulfate shift, DMSO zero
# Chain of Fibroblast growth factor 22 (Homo sapiens) (Q9HCT0 whole entry, looked up): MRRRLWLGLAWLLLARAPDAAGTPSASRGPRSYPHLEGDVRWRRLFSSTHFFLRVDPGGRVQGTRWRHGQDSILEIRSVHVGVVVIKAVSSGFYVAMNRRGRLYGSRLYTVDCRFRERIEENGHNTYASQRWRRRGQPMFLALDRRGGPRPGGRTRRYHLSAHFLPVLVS
row,SMILES,"activity (Tm shift, normalised)"
1,Cc1ccc(S(=O)(=O)NC2CCCCCC2)cc1,43% (active)
2,C[C@@H]1CN([C@@H](C)CO)C(=O)c2cc(NS(=O)(=O)c3cn(C)cn3)ccc2O[C@@H]1CN(C)C(=O)NC1CCCCC1,-0.419% (inactive)
3,CC(CC(=O)O)CC(=O)NNC(=O)c1cccc(Br)c1 (configuration not stated),-0.089% (inactive)
4,CCOc1ccc(/C=N\NC(=O)c2c(C)nc3cc(C)ccn23)cc1,-0.098% (inactive)
5,CC=Cc1ccc2n(c1=O)C[C@@H]1[C@@H](CO)[C@H](C(=O)N[C@H](C)c3ccccc3)N(C(=O)c3cnccn3)[C@H]21 (mixture of isomers),-0.323% (inactive)
6,COc1ccc(-c2ccc3c(c2)[C@H]2[C@H](CCN2C(=O)C2CCOCC2)[C@H](CO)N3C)cc1,-0.244% (inactive)
7,Cc1ccc(NNC(=O)c2cccs2)cc1Cl,-0.036% (inactive)
8,Cc1nn(-c2ccccc2)c(Cl)c1/C=C/C(=O)c1ccc(O)cc1,-0.458% (inactive)
9,O=C(COC(=O)c1cc2c(s1)CCCC2)NCc1ccccc1Cl,2.24% (active)
10,O=C(Cn1c(N2CCN(C/C=C/c3ccccc3)CC2)nc2ccccc21)c1ccccc1,44% (active)
11,C[C@H](CO)N1C[C@H](C)[C@H](CN(C)Cc2ccc(C(=O)O)cc2)OCc2cn(nn2)CCCC1=O,-0.002% (inactive)
12,COc1ccc2c3c(n(C)c2c1)[C@@H](CO)N(C(=O)NC1CCCC1)CC31CCN(C(C)=O)CC1,-0.236% (inactive)
13,CCCNC(=O)N1CC(=O)N2[C@H](CO)[C@H](c3ccc(C#Cc4cccc(OC)c4)cc3)[C@H]2C1,0.3% (inactive)
14,O=S(=O)(Oc1ccccc1C(=S)N1CCOCC1)c1ccc(Cl)cc1,0% (inactive)
15,COc1cc(C=O)c(Br)cc1OCC(=O)NCc1ccccc1,-0.006% (inactive)
16,CC=Cc1ccc2n(c1=O)C[C@@H]1[C@@H](CO)[C@H](C(=O)NCCC)[C@H]2N1C(=O)C1CC1 (mixture of isomers),-0.404% (inactive)
17,O=C(OCc1cc(=O)n2ccsc2n1)C1(c2ccc(Cl)cc2)CC1,0.39% (inactive)
18,O=C(NC[C@@H]1[C@@H](c2ccccc2)[C@H](CO)N1C(=O)Cc1cccnc1)C1CC1,-1.07% (inactive)
19,CC(C)Cn1c(N2CCN(C(=O)/C=C/c3ccccc3)CC2)nc2ccccc21,-0.183% (inactive)
20,O=c1ccnc(Nc2ccc(Cl)cc2)[nH]1,0.494% (inactive)
21,COc1ccc(NC(=O)CCNS(=O)(=O)c2ccc3c(c2)c(=O)n(C)c(=O)n3C)cc1OC,-0.132% (inactive)
22,COc1ccc2c3c(n(C)c2c1)[C@H](CO)N(Cc1ccccc1)CC31CN(C(=O)c2ccccc2F)C1,-0.032% (inactive)
23,Cc1cc(C(=O)Nc2ccc3c(c2)C(=O)N(C)[C@H]2CC[C@H](CC(=O)NCC(F)(F)F)O[C@@H]2CO3)no1,-0.217% (inactive)
24,Cc1ccc(OCC(=O)Nc2ccc(N3CCN(C(=O)c4ccco4)CC3)cc2)c(C)c1,-0.015% (inactive)
25,CCC(=O)Nc1ccc2c(c1)C(=O)N(C)C[C@H](OC)[C@H](C)CN(C(=O)c1ccccn1)[C@@H](C)CO2,0.116% (inactive)
26,CN(C)CC(=O)Nc1ccc2c(c1)[C@H]1C[C@H](CC(=O)NCc3ccccn3)O[C@@H](CO)[C@H]1O2,-0.026% (inactive)

row,SMILES,"activity (Tm shift, normalised)"
1,NC(=O)N1CCc2ccccc21,43.1% (active)
2,Cc1ccc(S(=O)(=O)Nc2nc(C)cc(N/N=C/c3ccc(O)cc3)n2)cc1,43.2% (active)
3,CC(C)NC(=O)N(C)C[C@H]1OCCCC[C@H](C)Oc2ccc(NC(=O)CCC(F)(F)F)cc2C(=O)N([C@@H](C)CO)C[C@@H]1C,-0.59% (inactive)
4,N#Cc1cc([N+](=O)[O-])ccc1NC(=O)COC(=O)c1cnccn1,-0.067% (inactive)
5,O=S(=O)(Nc1ccc2nc(N3CCOCC3)sc2c1)c1ccccc1,-0.216% (inactive)
6,CCC1([N+](=O)[O-])COC(c2ccc(C)cc2)OC1 (configuration not stated),43.3% (active)
7,O=C(c1ccncc1)N1C[C@@H]2[C@H](c3ccccc31)[C@H](CO)N2C(=O)c1ccncc1,1.08% (inactive)
8,COc1ccccc1C(=O)NNC(=O)c1ccc(NC(=O)c2ccccc2)cc1,1.4% (active)
9,COc1cc2c(=O)n(C)c3ccccc3c2cc1OC,0.02% (inactive)
10,COc1ccc(S(=O)(=O)N(C)C[C@@H]2OCCCC[C@H](C)Oc3ccc(NC(=O)NC(C)C)cc3C(=O)N([C@@H](C)CO)C[C@@H]2C)cc1,-0.199% (inactive)
11,CO[C@@H]1CN(C)C(=O)c2cc(NS(=O)(=O)CC(F)(F)F)ccc2OC[C@H](C)N(C)C[C@H]1C,-0.229% (inactive)
12,Nc1nonc1-n1nnc(C(=O)N/N=C/c2c[nH]c3ccccc23)c1-c1ccccc1,0.702% (inactive)
13,Cc1ccc(NC(=O)CCC(=O)c2ccc(Br)cc2)cc1,0.05% (inactive)
14,Oc1ccc(-c2nnc(Nc3ccccc3)c3ccccc23)cc1,0.298% (inactive)
15,Cc1ccc(NC(=O)CSc2nc(CSc3ccc(C)cc3)cc(=O)[nH]2)cc1,44% (active)
16,CC(C)c1ccc(OCC(O)CN2CCN(c3ccccn3)CC2)cc1 (configuration not stated),-0.21% (inactive)
17,COc1cccc(S(=O)(=O)N2CCCCN3[C@H](CO)[C@H](c4ccc(-c5ccncc5)cc4)[C@H]3C2)c1,-0.25% (inactive)
18,Fc1ccc(/C=N/n2c(COc3ccccc3)n[nH]c2=S)cc1,0.702% (inactive)
19,CC(C)c1cc(N=O)cc(C(C)C)c1O,-0.097% (inactive)
20,O=C(C1CCCCC1)N1[C@H](CO)[C@@H](c2ccccc2)C12CN(Cc1cccc(Cl)c1)C2,-0.133% (inactive)
21,O=C(Nc1ccccc1)Nc1nnc(COc2ccccc2F)s1,0.184% (inactive)
22,CCn1c(-c2ccncc2)n[nH]c1=S,0.117% (inactive)
23,COc1ccc2c3c([nH]c2c1)[C@H](CO)N(Cc1ccccc1)CC31CCN(C(=O)c2ccccn2)CC1,-0.204% (inactive)
24,Cc1ccc(S(=O)(=O)N(C)C[C@@H]2Oc3ccc(NC(=O)c4ccncc4)cc3CC(=O)N([C@H](C)CO)C[C@H]2C)cc1,-0.013% (inactive)
25,CN(C)CCCn1c(=O)n(Cc2ccccc2)c(=O)c2c3c(sc21)CCCCC3,5.16% (active)
26,O=C(N[C@H]1CC[C@H](CCNS(=O)(=O)c2ccc(F)cc2)O[C@H]1CO)c1cccc(F)c1,-0.051% (inactive)

row,SMILES,"activity (Tm shift, normalised)"
1,CO[C@@H]1CN(C)C(=O)c2ccc(NS(C)(=O)=O)cc2OC[C@@H](C)N(C(=O)C2CCOCC2)C[C@@H]1C,-0.055% (inactive)
2,CCCCN(C(=O)c1nn(C)c(=O)c2ccccc12)c1c(N)n(CCC)c(=O)[nH]c1=O,0.011% (inactive)
3,COC(=O)c1ccc(CN2CCN(CCCc3ccccc3)C(CCO)C2)cc1 (configuration not stated),43.7% (active)
4,Cc1ccc(S(=O)(=O)N[C@H]2CC[C@H](CC(=O)O)O[C@H]2CO)cc1,0.52% (inactive)
5,C[C@@H]1CN([C@H](C)CO)S(=O)(=O)c2ccc(-c3ccncc3)cc2O[C@@H]1CN(C)C(=O)Nc1ccc(C(F)(F)F)cc1,1.48% (active)
6,C[C@@H]1CCCCO[C@@H](CN(C)Cc2ccc(C(=O)O)cc2)[C@H](C)CN([C@H](C)CO)C(=O)c2cc(NS(=O)(=O)c3cccs3)ccc2O1,-0.274% (inactive)
7,CS(=O)(=O)N1CCN(C(=O)CSc2ccccc2)CC1,-0.196% (inactive)
8,O=C(C1CC1)N1CCCCN2[C@H](C1)[C@@H](c1ccc(-c3cccc(F)c3)cc1)[C@@H]2CO,-0.119% (inactive)
9,COc1ccc(-n2c(C)cc(C(=O)COC(=O)c3cc(OC)c(OC)cc3NC(=O)c3cccs3)c2C)cc1,43.4% (active)
10,CO[C@@H]1CN(C)C(=O)c2ccc(NC(=O)C3CCC3)cc2OC[C@H](C)NC[C@H]1C,-0.059% (inactive)
11,C[C@H](O)C#Cc1ccc2c(c1)O[C@H](CN(C)Cc1ccccn1)[C@H](C)CN([C@H](C)CO)S2(=O)=O,-0.169% (inactive)
12,O=C(NCC1CC1)[C@@H]1[C@@H](CO)[C@@H]2Cn3c(ccc(-c4ccccc4)c3=O)[C@H]1N2C(=O)C1CC1,0.292% (inactive)
13,O=C(C[C@@H]1CC[C@@H](NC(=O)c2ccc3c(c2)OCO3)[C@H](CO)O1)NCc1ccc(F)cc1,-0.125% (inactive)
14,COc1cccc(S(=O)(=O)N[C@H]2C=C[C@H](CC(=O)NCc3ccc(Cl)cc3)O[C@@H]2CO)c1,0.005% (inactive)
15,O=C(Nc1nnc(-c2ccccc2F)s1)c1ccccc1F,2.31% (active)
16,CCCNS(=O)(=O)c1ccc(CCC(=O)N2CCCC2)cc1,43% (active)
17,CC=Cc1ccc2n(c1=O)C[C@H]1[C@H](CO)[C@@H](C(=O)NCCc3cn(C)cn3)[C@@H]2N1C(=O)CC (mixture of isomers),-0.32% (inactive)
18,CCc1nc2ccccc2c(C(=O)OC2CCCCC2=O)c1C (configuration not stated),0.135% (inactive)
19,Clc1ccc(-c2cccc3nccn23)cc1,0.174% (inactive)
20,CCCNC(=O)Nc1ccc2c(c1)OC[C@@H](C)N(CCC)C[C@H](C)[C@@H](OC)CN(C)C2=O,0.109% (inactive)
21,Cc1nc2ccc(NC(=O)c3cccc(S(=O)(=O)N4CCOCC4)c3)cc2s1,1.04% (inactive)
22,CN1CCN(C(=O)C[C@H]2CC[C@H]3[C@@H](COc4ccc(NC(=O)C5CCC5)cc4C(=O)N3C)O2)CC1,-0.349% (inactive)
23,Cc1ccc(S(=O)(=O)Nc2nc3ccccc3s2)cc1[N+](=O)[O-],2.09% (active)
24,COc1cccc(/C=N/Nc2cc(C)nc(-c3ccccc3O)n2)c1O,43% (active)
25,O=C(NCC[C@H]1CC[C@@H](NC(=O)C2CCCC2)[C@@H](CO)O1)c1cc(Cl)cc(Cl)c1,0.127% (inactive)
